# Calls of active or inactive are those of the source.
# Experiments:
# [1] = tested on: Wnt5a (protein binding on small-molecule microarray); assay: small molecules binding Wnt5a protein – biophysical, small-molecule microarray, 635/667 nm fluorescence, primary screen (AID 1142); conditions: 635 nm fluorescence, higher = more signal;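 further: fluorescence read at 667 nm with signal to noise per printed feature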
# [2] = ATP-based viability of Huh7 replicon cells – cell-based, CellTiter-Glo luminescence, basal, 48 h, cytotoxicity control for HCV replication inhibitor project, primary screen (AID 1143); conditions: higher = more signal, called active from +8 up or from −8 down;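 further: Huh7 hepatoma cells carrying a hepatitis C replication reporter with no stimulus; test concentration not given here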
# [3] = basal CRE-LacZ reporter activity in PC12 – cell-based, unstimulated, primary screen (AID 1145); conditions: no forskolin, luminescence, 4.5 h, higher = more signal, called active from +8 up or from −8 down
# [4] = forskolin-driven CRE-LacZ activity in PC12 – cell-based, CRE-LacZ reporter, forskolin-stimulated, primary screen (AID 1146); conditions: luminescence, 4.5 h, higher = more signal, called active from +8 up or from −8 down;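 further: PC12 cells with 6xCRE LacZ reporter stimulated by forskolin 10 µM; beta-galactosidase reporter signal reflecting CREB driven transcription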
# [5] = biological target: Streptavidin (Streptomyces avidinii) (UniProt P22629); assay: compounds binding control protein streptavidin – biophysical, small-molecule microarray, 635/667 nm fluorescence, artefact control for SMM compound annotation, primary screen (AID 1147); conditions: higher = more signal;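 further: signal reflects streptavidin binding to arrayed compounds as a control protein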
# [6] = probe aInhba binding on compound microarray – biochemical, small-molecule microarray, 635/667 nm fluorescence, primary screen (AID 1148); conditions: higher = more signal;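 further: score merges 667nm spot fluorescence with signal-to-noise for antibody binding to printed compounds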
# [7] = biological target: Torsin-1A (Homo sapiens) (UniProt O14656); assay: TOR1A wild-type binding on microarray – cell lysate, small-molecule microarray, lysate, 635/667 nm, primary screen (AID 1149); conditions: COS7 hTOR1A-WT lysate, 635 nm fluorescence, higher = more signal
# [8] = biological target: Torsin-1A (Homo sapiens) (UniProt O14656); assay: torsin A mutant lysate binding on microarrays – cell lysate, small-molecule microarray, COS7 lysate, 635/667 nm fluorescence, primary screen (AID 1150); conditions: COS7 hTOR1A mutant lysate, 635 nm fluorescence, higher = more signal;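 further: score pools 667 nm emission and signal to noise measuring lysate protein binding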
# [9] = tested on: Sonic hedgehog protein (Shh); assay: Sonic hedgehog microarray binding compounds – biochemical, small-molecule microarray, 635/667 nm fluorescence, primary screen (AID 1151); conditions: 635 nm fluorescence, higher = more signal;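 further: Shh protein binding to compounds spotted on small-molecule microarray slides; score combines spot fluorescence intensity with signal-to-noise across triplicate slides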
# [10] = optical density shifts of acrAB sulA E. coli – strain DRC41, OD650, 48 h, E. coli filamentation inducer project, primary screen (AID 1152); conditions: higher = more signal, called active from +8 up or from −8 down;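 further: E. coli MC1000 strain DRC41 lacking acrAB efflux pump and sulA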
# [11] = probe aLefty1 binding on compound microarray – biochemical, small-molecule microarray, 635/667 nm fluorescence, primary screen (AID 1153); conditions: higher = more signal;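 further: score merges spot fluorescence with signal-to-noise ratio from the scanned slide images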
# [12] = plasmodial surface anion channel blockers, osmotic lysis – cell-based, P. falciparum Indochina, OD700, 1 h, primary screen (AID 1154); conditions: P. falciparum Indochina infected RBC osmotic lysis, higher = more signal, called active from +8 up or from −8 down
# [13] = plasmodial surface anion channel blockers, osmotic lysis – cell-based, P. falciparum Indochina, OD700, 2 h, primary screen (AID 1155);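 further: lysis reports solute entry through the parasite surface anion channel PSAC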; conditions: P. falciparum Indochina infected erythrocytes, higher = more signal, called active from +8 up or from −8 down
# [14] = changes in parasitized red cell lysis, either direction – P. falciparum Indochina, OD700, 3 h, PSAC antagonist project, primary screen (AID 1156); conditions: P. falciparum-infected erythrocytes, osmotic lysis, higher = more signal, called active from +8 up or from −8 down
# [15] = plasmodial surface anion channel blockers, osmotic lysis – cell-based, P. falciparum Indochina, OD700, 18 h, primary screen (AID 1157); conditions: P. falciparum Indochina infected erythrocytes, osmotic lysis OD700, 18 h; higher = more signal, called active from +8 up or from −8 down
# [16] = S6 kinase pathway phospho-S6 level changes – cell-based, A549, cytoblot, luminescence, serum-stimulated, primary screen (AID 1158); conditions: 5 h, higher = more signal;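 further: serum-stimulated A549 lung adenocarcinoma cells; signal is phosphorylated S6 detected by cytoblot immunostaining with HRP secondary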
# [17] = biological target: NADPH oxidase 2 (Homo sapiens) (UniProt P04839); assay: compounds shifting NOX2 Amplex Red fluorescence – cell-based, HEK293-NOX2, PMA-stimulated, NOX inhibitor project, primary screen (AID 1159); conditions: 45 min, higher = more signal, called active from +8 up or from −8 down; further: test concentration not given here
# [18] = biological target: NADPH oxidase 4 (Homo sapiens) (UniProt Q9NPH5); assay: compounds shifting NOX4 Amplex Red fluorescence – cell-based, HEK293-NOX4, tetracycline-induced, NOX inhibitor project, primary screen (AID 1160); conditions: HEK293-NOX4, Amplex Red H2O2 fluorescence, 45 min; higher = more signal, called active from +8 up or from −8 down
# [19] = biological target: NADPH oxidase 5 (Homo sapiens) (UniProt Q96PH1); assay: compounds shifting NOX5 Amplex Red fluorescence – cell-based, HEK293-NOX5, NOX inhibitor project, primary screen (AID 1161); conditions: HEK293-NOX5, ionomycin, 45 min, higher = more signal
# NADPH oxidase 5 (Homo sapiens), sequence (Q96PH1 whole entry, looked up): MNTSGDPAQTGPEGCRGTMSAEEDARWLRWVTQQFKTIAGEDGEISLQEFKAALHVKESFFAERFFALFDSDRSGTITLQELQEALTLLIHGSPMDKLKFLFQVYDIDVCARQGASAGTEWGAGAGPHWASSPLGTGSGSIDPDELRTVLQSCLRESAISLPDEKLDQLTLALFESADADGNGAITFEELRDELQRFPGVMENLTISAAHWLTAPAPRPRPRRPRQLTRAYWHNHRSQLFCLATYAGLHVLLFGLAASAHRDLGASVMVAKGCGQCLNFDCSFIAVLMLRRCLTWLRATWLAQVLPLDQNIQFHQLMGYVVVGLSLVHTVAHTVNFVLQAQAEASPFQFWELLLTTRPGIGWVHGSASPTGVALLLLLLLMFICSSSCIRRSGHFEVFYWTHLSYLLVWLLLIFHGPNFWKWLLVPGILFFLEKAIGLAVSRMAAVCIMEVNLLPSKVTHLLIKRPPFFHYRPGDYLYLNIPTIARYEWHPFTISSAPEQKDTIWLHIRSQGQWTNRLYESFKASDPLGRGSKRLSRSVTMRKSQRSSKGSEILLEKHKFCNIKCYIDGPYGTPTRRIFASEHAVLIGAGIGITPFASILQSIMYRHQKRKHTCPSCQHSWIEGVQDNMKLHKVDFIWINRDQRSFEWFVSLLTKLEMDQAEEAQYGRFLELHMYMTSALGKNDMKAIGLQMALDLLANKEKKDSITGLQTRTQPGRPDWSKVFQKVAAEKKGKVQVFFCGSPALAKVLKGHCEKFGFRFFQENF
# NADPH oxidase 2 (Homo sapiens), sequence (P04839 whole entry, looked up): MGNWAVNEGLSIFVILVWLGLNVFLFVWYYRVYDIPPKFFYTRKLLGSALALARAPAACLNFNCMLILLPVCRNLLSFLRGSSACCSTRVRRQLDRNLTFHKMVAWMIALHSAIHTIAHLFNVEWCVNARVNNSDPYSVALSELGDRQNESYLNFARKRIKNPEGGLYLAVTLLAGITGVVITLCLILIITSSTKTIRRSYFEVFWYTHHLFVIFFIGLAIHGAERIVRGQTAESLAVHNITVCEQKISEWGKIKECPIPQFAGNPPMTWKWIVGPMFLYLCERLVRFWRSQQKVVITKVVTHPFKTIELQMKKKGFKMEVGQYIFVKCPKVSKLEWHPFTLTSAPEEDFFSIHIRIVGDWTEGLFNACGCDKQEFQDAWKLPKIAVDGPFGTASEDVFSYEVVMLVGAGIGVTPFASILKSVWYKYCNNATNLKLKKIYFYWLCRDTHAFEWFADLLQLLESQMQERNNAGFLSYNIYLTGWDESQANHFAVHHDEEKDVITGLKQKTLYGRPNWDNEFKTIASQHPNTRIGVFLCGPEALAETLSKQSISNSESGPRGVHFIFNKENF
# Streptavidin (Streptomyces avidinii), sequence (P22629 whole entry, looked up): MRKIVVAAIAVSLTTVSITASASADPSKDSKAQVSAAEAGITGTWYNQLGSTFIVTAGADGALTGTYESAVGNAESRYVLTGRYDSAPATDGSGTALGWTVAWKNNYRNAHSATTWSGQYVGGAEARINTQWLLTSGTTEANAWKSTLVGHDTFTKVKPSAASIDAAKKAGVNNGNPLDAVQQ
# Torsin-1A (Homo sapiens), sequence (O14656 whole entry, looked up): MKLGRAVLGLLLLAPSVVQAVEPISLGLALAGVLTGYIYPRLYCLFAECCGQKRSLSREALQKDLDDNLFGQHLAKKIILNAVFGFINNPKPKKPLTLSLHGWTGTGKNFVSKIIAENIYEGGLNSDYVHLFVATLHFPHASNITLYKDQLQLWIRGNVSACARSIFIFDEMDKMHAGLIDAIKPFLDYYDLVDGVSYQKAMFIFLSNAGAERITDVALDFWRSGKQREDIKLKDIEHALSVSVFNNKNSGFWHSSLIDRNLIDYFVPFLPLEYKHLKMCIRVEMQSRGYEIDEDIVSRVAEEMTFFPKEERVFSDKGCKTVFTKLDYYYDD
# NADPH oxidase 4 (Homo sapiens), sequence (Q9NPH5 whole entry, looked up): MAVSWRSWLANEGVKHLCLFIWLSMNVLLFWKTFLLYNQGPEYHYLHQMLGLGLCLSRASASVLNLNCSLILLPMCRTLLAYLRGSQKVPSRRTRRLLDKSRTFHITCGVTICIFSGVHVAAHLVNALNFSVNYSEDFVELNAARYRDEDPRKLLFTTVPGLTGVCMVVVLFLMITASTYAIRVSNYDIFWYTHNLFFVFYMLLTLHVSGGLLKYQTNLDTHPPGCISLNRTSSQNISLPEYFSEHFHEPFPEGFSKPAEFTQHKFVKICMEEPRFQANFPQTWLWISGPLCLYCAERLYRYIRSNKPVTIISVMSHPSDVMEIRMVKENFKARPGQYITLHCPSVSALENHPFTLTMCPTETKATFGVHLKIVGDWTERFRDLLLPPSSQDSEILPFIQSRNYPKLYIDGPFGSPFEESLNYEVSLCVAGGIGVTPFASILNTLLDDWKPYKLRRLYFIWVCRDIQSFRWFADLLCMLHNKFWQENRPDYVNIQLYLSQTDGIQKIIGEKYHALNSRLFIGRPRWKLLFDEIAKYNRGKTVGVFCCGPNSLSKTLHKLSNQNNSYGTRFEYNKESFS
SMILES,composite z-score [1],z-score [2],z-score [3],z-score [4],composite z-score [5],composite z-score [6],composite z-score [7],composite z-score [8],composite z-score [9],z-score [10],composite z-score [11],z-score [12],z-score [13],z-score [14],z-score [15],z-score [16],z-score [17],z-score [18],z-score [19]
CC(C)CNC(=O)[C@@]1(C)c2ccccc2C(=O)N(Cc2ccc(OC(F)(F)F)cc2)[C@H]1c1ccc(CO)cc1,0.12,-1.65 (inactive),0.0279 (inactive),-0.569 (inactive),-1.12,-0.128,-0.0233,0.316,-0.406,1.28 (inactive),0.152,2.97 (inactive),0.251 (inactive),1.09 (inactive),-0.0139 (inactive),0.181,-0.201 (inactive),0.775 (inactive),1.01
O=C1c2ccccc2[C@](Cc2ccccc2I)(C(=O)NCc2ccccc2)[C@H](c2ccc(CO)cc2)N1Cc1ccccc1C(F)(F)F,-0.246,-2.5 (inactive),0.0909 (inactive),-0.487 (inactive),-0.409,-0.0313,-0.635,-0.162,-0.197,1.73 (inactive),-0.103,1.62 (inactive),-0.664 (inactive),-0.345 (inactive),-1.24 (inactive),0.524,0.617 (inactive),-0.738 (inactive),2.32
COc1ccc(-c2ccccc2[C@@H]2N[C@H](C(=O)O)CC[C@H]2C)cc1,-0.053,-1.45 (inactive),1.01 (inactive),-0.902 (inactive),0.376,-0.109,0.69,0.272,0.289,0.522 (inactive),-0.147,0.908 (inactive),0.443 (inactive),1.42 (inactive),-0.0201 (inactive),0.305,0.653 (inactive),-1.28 (inactive),-0.431
COc1cccc([C@@H]2[C@@H](C)CC[C@H]3C(=O)N(C)[C@@H](C(C)C)C(=O)N23)c1,0.0537,-0.205 (inactive),2.9 (inactive),-0.762 (inactive),0.398,-0.0523,0.798,0.101,0.39,1.1 (inactive),-0.193,-0.147 (inactive),0.651 (inactive),-0.355 (inactive),-0.0201 (inactive),0.423,0.226 (inactive),0.0929 (inactive),0.265
O=C(NCC(O)CO)[C@]1(Cc2ccccc2)N=C(c2ccc(OCCCO)cc2)O[C@@H]1c1ccccc1 (stereo partly drawn),0.454,-3.91 (inactive),0.171 (inactive),-1.08 (inactive),1.38,0.633,0.379,1.81,-0.617,0.738 (inactive),1.39,25.1 (active),12 (active),0.267 (inactive),0.35 (inactive),0.807,0.489 (inactive),1.68 (inactive),1.7
CCC(=O)[C@]12O[C@@]3([C@@H]4C(=O)OCC[C@@H]41)N(CC)C(C)=C(C(=O)OC)[C@@H](c1ccccc1)N3C2=O,-0.0488,-3.62 (inactive),-0.0708 (inactive),-1.58 (inactive),-0.194,-0.283,-0.0028,-0.063,1.92,0.362 (inactive),-0.29,0.91 (inactive),-0.071 (inactive),-1.35 (inactive),-1.08 (inactive),0.815,1.5 (inactive),-1.36 (inactive),0.922
CCC(=O)[C@]12O[C@@]3([C@@H]4C(=O)OCC[C@@H]41)N(Cc1ccccc1)C(C)=C(C(=O)OC)[C@@H](c1ccccc1)N3C2=O,-0.183,-0.596 (inactive),1.01 (inactive),-1.32 (inactive),-0.444,-0.0448,-0.453,-0.296,1.16,0.57 (inactive),-0.243,0.34 (inactive),-1.22 (inactive),0.573 (inactive),-1.74 (inactive),0.21,1.2 (inactive),0.785 (inactive),0.538
CO[C@H]1COC(=O)[C@@H](Cc2ccccc2)NC(=O)[C@@H](C)COC(=O)CC=C[C@@H]1C,-0.0866,0.7 (inactive),8.02 (active),-0.445 (inactive),-0.282,-0.263,0.379,-0.0112,1.02,0.428 (inactive),-0.0573,-0.224 (inactive),-0.204 (inactive),-0.234 (inactive),-0.481 (inactive),-0.003,-0.246 (inactive),0.937 (inactive),0.264
CC(C)(C)OC(=O)CC[C@]1(C(=O)NCCN2CCOCC2)N=C(c2ccc(OCCCO)cc2)O[C@H]1c1ccccc1CN=[N+]=[N-],0.358,-1.11 (inactive),1.57 (inactive),-1.79 (inactive),0.225,0.0386,0.474,1.06,-0.577,1.66 (inactive),-0.0162,9.62 (active),0.121 (inactive),0.434 (inactive),-1.81 (inactive),1.04,1.06 (inactive),0.755 (inactive),0.699
C[C@]1(C(=O)NCc2ccccc2)c2ccccc2C(=O)N(Cc2cc(C(F)(F)F)cc(C(F)(F)F)c2)[C@H]1c1ccc(CO)cc1,0.944,-5.26 (inactive),-0.735 (inactive),-1.41 (inactive),0.157,0.447,0.462,0.334,1.51,2.32 (inactive),0.364,6.25 (inactive),1.11 (inactive),0.709 (inactive),0.448 (inactive),3.92,-1.35 (inactive),-1.03 (inactive),-1
Cc1ccc(S[C@]2(C(=O)O)CC(=O)N(Cc3ccccc3)[C@@H]2c2ccc(CO)cc2)cc1,0.0167,-1.22 (inactive),-0.412 (inactive),-0.84 (inactive),-0.185,-0.154,0.0253,0.12,0.0306,2.89 (inactive),0.0215,2.85 (inactive),-0.263 (inactive),1.09 (inactive),-0.707 (inactive),0.462,-0.198 (inactive),-0.197 (inactive),1.6
C[C@@H]1CC[C@H]2C(=O)N3CCC[C@H]3C(=O)N2[C@H]1c1ccc(Br)cc1,0.12,-0.184 (inactive),1.1 (inactive),-0.0739 (inactive),1.98,-0.0986,0.529,0.492,-0.0312,1.29 (inactive),-0.218,0.338 (inactive),-0.0391 (inactive),0.363 (inactive),0.444 (inactive),0.349,0.607 (inactive),0.296 (inactive),0.764
C=CC(=O)O[C@@H](Cc1ccccc1)[C@H]1C2C=CCCC=C2CN1Cc1cccc(Cl)c1 (stereo partly drawn),-0.172,-0.904 (inactive),1.03 (inactive),-0.678 (inactive),-0.575,-0.082,-0.471,0.393,-0.0211,3.24 (inactive),-0.378,1.35 (inactive),0.893 (inactive),0.781 (inactive),0.182 (inactive),0.711,-0.192 (inactive),0.758 (inactive),0.467
C[N+](C)(C)CCCC[C@@H]1NC(=O)[C@H]2C[C@@H](C(=O)NCc3ccc(F)cc3)[C@@H](c3cccc(OCCO)c3)N2C1=O,0.141,-0.533 (inactive),1.23 (inactive),-0.396 (inactive),-0.326,-0.0963,0.55,1.07,1.4,0.923 (inactive),-0.0536,2.46 (inactive),-1.3 (inactive),-5.77 (inactive),-2.37 (inactive),0.123,0.999 (inactive),0.834 (inactive),1.53
CO[C@H]1COC(=O)CC=C[C@H](C)COC(=O)[C@@H](OCc2ccccc2)C=C[C@@H]1C,-0.192,-4.32 (inactive),0.252 (inactive),-1.2 (inactive),0.846,-0.29,2.67,2.29,2.06,-0.168 (inactive),-0.338,0.733 (inactive),-1.13 (inactive),-0.858 (inactive),-2.2 (inactive),1.27,0.837 (inactive),-0.234 (inactive),0.164
O=C(CS)NCCCCCNC(=O)[C@H]1C[C@H]2C(=O)N3CCC[C@H]3C(=O)N2[C@H]1c1ccc(O)cc1,0.143,-0.564 (inactive),-0.528 (inactive),-1.59 (inactive),-1.13,-0.024,-0.159,0.0883,1.63,1.65 (inactive),0.357,2.68 (inactive),-0.856 (inactive),-2.55 (inactive),-1.63 (inactive),1.24,0.274 (inactive),0.00663 (inactive),0.214
CO[C@@H]1COC(=O)CC=C[C@@H](C)[C@H](OC)COC(=O)CC=C[C@H]1C,-0.0731,-0.147 (inactive),-0.658 (inactive),-0.82 (inactive),-0.428,-0.253,0.685,0.349,1.29,0.356 (inactive),-0.257,-0.611 (inactive),-0.163 (inactive),-0.335 (inactive),-0.0143 (inactive),0.711,-0.49 (inactive),0.276 (inactive),0.586

# — PubChem BioAssay
